Screening data (PubChem)
IL-1B inflam inh: qHTS for Inhibitors of Inflammasome Signaling: IL-1-beta AlphaLISA Primary Screen; THP-1 LPS/ATP IL-1B secretion, AlphaLISA, 16 h; hits give low values; activity change, % at 57.5 µM; 360,000 compounds, 4.7% hits; in the data active = activity change below about -50%; inconclusive = mostly about -30% to -49%
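THP-1 cells pretreated 1 hr with compounds (up to 57.5 uM final), then stimulated with LPS (250 ng/mL final) plus ATP (1.25 mM final); secreted IL-1B measured by AlphaLISA after 16 hr, decreased signal indicating inhibition.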
HT1080 IDH1KD tx: qHTS for induction of synthetic lethality in tumor cells producing 2HG: qHTS for the HT-1080-IDH1KD cell line. HT-1080 IDH1 knockdown viability, ATP luminescence, 48 h. Potency, µM (highest dose often 46.1 µM), for the others: at the highest dose activity, negative = toxicity, hits mostly cytotoxic. 360,000 compounds, 2% hits;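 also: potency is read from the fitted curve at half-maximal effect; 0% = DMSO wells and -100% = cell-free medium wells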
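In this qHTS, HT-1080 cells depleted of IDH1 are exposed for 48 h at 37 °C to compound titrations. Toxicity is scored from CellTiter-Glo luminescence, with DMSO as full viability and medium alone as none.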
HT1080NT lethal: qHTS for induction of synthetic lethality in tumor cells producing 2HG: qHTS for the HT-1080-NT fibrosarcoma cell line. Potency, µM (series often up to 46.1 µM), inactives show at the highest dose activity, negative = less viability, usual class: cytotoxic. 360,000 compounds, 1.6% hits. HT-1080-NT fibrosarcoma viability, CellTiter-Glo ATP luminescence, 48 h;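 also: NT is the 2HG producing partner of a matched IDH1 knockdown line; potency is read from the fitted curve at half-maximal effect; 0% = DMSO-treated cells and -100% = media-only wells without cells; nearly all actives have a fitted effect of over 55% in size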
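Luminescent CellTiter-Glo readout after 48 hours of compound exposure at 37 degrees C defined viability of HT-1080-NT cells. Activity was normalized to DMSO wells and cell-free media wells; concentration-response curves were fitted and assigned curve classes.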
KB-V1 cytotox: qHTS assay for MDR1-selective chemotherapeutics: Primary screen using the drug-selected MDR subline cells KB-V1. KB-V1 MDR cells viability, CellTiter-Glo, 72 h. AID 1347076, 2019. Potency, µM (top dose mostly 46.1 µM), most hits filed as cytotoxic. 400,000 compounds, 3.4% hits; also: potency is read from the fitted curve at half-maximal effect; nearly all actives have a fitted effect of over 60% in size
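qHTS viability screen in drug-selected KB-V1 MDR cells: 72 h compound treatment at 37 degrees C, ATP luminescence end point.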
KB-3-1 cytotox: qHTS assay for MDR1-selective chemotherapeutics: Primary screen using the parental adenocarcinoma cell KB-3-1; KB-3-1 viability, CellTiter-Glo ATP luminescence, 72 h; Potency, µM (top dose mostly 46.1 µM), actives largely listed as cytotoxic; 400,000 compounds, 1.4% hits; AID 1347075, 2019; also: potency is read from the fitted curve at half-maximal effect; nearly all actives have a fitted effect of over 60% in size
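Parental KB-3-1 adenocarcinoma cells in phenol-red-free DMEM with 10% FBS were pin-treated with compounds at several concentrations, incubated 72 h at 37 °C, and viability read by CellTiter-Glo luminescence; concentration-effect curves were fitted after normalization.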
* marks the source's active call; other numbers are inactive results; i = inactive; ? = inconclusive; . = no result given; ! = not active in a repeat. The list is not random: actives were taken first. Their share in the collection is about 8.8%. Unless noted, calls follow the shape of the dose curve; as a rule, active = well fitted curve in the direction sought with a large enough effect; inconclusive = small, poorly fitted or top-dose-only effect, or another doubt; inactive = no such curve, though single readings can be large; an effect the other way counts as inactive or inconclusive. Unless noted, % is scaled to controls: 0 for no effect and ±100 for the full control effect.

SMILES	IL-1B inflam inh	HT1080 IDH1KD tx	HT1080NT lethal	KB-V1 cytotox	KB-3-1 cytotox
CN(C)c1ccc(/C=C(/C(=O)c2ccc(Cl)cc2Cl)n2cncn2)cc1	-10.4	?	?	5.17µM*	23.1µM*
CCCCNc1c(-c2cccnc2)nc2nc(C)cc(C)n12	0.1	10.9%	18.4%	?	i
CCOC(=O)N1CCN(C(=O)c2ccc3c(c2)N=C(CC)c2cc(C)ccc2S3)CC1	-4.1	-14.3%	9.6%	i	i
CCc1ccc(CN(C)C(=O)c2cc(COc3cccc4cnccc34)on2)cc1	-6.4	14.6µM*	?	i	?
NC(=O)Cn1c(=O)n(-c2ccccc2)c(=O)c2oc3ccccc3c21	-50.2*	9.5%	?	i	i
CC(=O)Nc1ccc(SC[C@H](Cc2ccccc2)N2CC[C@@H](C(C)(C)C)CCC2=O)cc1	-58.8*	16.4µM*	?	?	?
COc1ccccc1-c1cc(C(F)(F)F)nc(S(=O)(=O)CCCC(=O)NC(C)C)n1	-97.5*	5.8µM*	5.8µM*	?	?
COc1cc(C=C2C(=O)c3ccccc3C2=O)ccc1O	8.1	-0.6%	-0.5%	i	i
Cc1onc(-c2ccccc2)c1CNC(=O)Nc1cccc(Cl)c1	-65.9*	?	-5.5%	i	?
O=C(CSc1ccccc1C(=O)NCc1ccccc1)NC12CC3CC(CC(C3)C1)C2	?	-2.1%	-9.0%	5.8µM*	?
COc1ccccc1NC(C)C(=O)c1c(C)[nH]c2ccccc12 (stereo unspecified)	.	.	.	i	i
CN(Cc1ccc(Cl)cc1)C(=O)c1ccc2ccccc2n1	13.0	-12.0%	-16.6%	i	?
O=C(Nc1nnc(C2CC2)s1)C1Cc2ccccc2CN1C(=O)c1ccco1 (stereo unspecified)	46.9	6.1%	3.6%	i	i
CNCCCC12CCC(c3ccccc31)c1ccccc12	-56.1*!	?	18.4µM*	?	?
Cc1ccc(N(C)S(=O)(=O)c2ccc(-c3cnc(C4CC4)o3)cc2)cc1	56.3	?	?	2.91µM*!	3.26µM*!
N#Cc1nc(Nc2cc(F)cc(F)c2)c2ncn(CCO)c2n1	.	.	.	?	14.6µM*
COc1ccc(-c2noc(CSc3nc(N)cc(=O)[nH]3)n2)cc1	19.8	?	?	?	20.6µM*!
Cc1ccc(Nc2nc(-c3cccnc3)cs2)cc1Cl	-11.7	-16.6%	-20.4%	i	i
CCCCCCN1C[C@H](n2cc(COC(=O)c3ccccc3)nn2)[C@@H](O)C[C@@H]1c1ccc(OC)cc1	17.8	-5.4%	-26.6%	i	i
CCc1ccc(NC(=O)CSc2nc3nc(C)cc(C)n3n2)cc1	69.9	-3.9%	-1.3%	13µM*!	i
CC(=O)c1c(C)[nH]c(C(=O)OCc2csc(CC(=O)Nc3ccccc3C)n2)c1C	-11.1	-4.8%	-1.5%	i	i
Cc1nn(-c2ccccc2)c(Cl)c1CN(C(=O)CCl)c1cccc2ccccc12	-98.0*	5.17µM*	4.11µM*	?	18.4µM*
COCCNC(=O)CSc1nc2nc(C)cc(C)n2n1	3.9	0.1%	7.2%	i	i
CC[C@H](C)C(C(=O)N1CCN(C(=O)OC(C)(C)C)CC1)n1cc(C(CC(C)C)NC(=O)OC(C)(C)C)nn1 (stereo partly specified)	-4.4	5.1%	6.7%	i	i
NC(=S)N/N=C/c1ccc(C(F)(F)F)cc1	0.0	20.6µM*	?	5.8µM*	23.1µM*
CCC(C)OC(=O)C1=C(C)O[C@]23OC(N)=C(C#N)[C@]12C(=O)c1ccccc13 (stereo partly specified)	2.0	4.4%	-7.1%	i	i
Cc1ccc(C2CC2C(=O)NNC(=S)Nc2cccc(C)c2)cc1 (stereo unspecified)	16.3	-10.4%	-22.8%	16.4µM*	i
O=C(CCn1cccc1)NCc1ccccc1	5.4	-2.2%	0.0%	i	i
O=C(Nc1cccc([S+](=O)([O-])Nc2ccccc2F)c1)c1ccccc1	.	.	.	i	i
